Reference: the supplement of paper PMC3334620
Over roughly 33,000 sequences, “E-score (-0.5 to 0.5)” has its median near -0.017; the highest 2% begin near 0.3. The full list was thinned out, with the highest values kept by preference.

What follows are sequences tested against T1, Sut1 (UniProt P53032) (assay: PBM E-score (8-mer binding enrichment) (E-score (-0.5 to 0.5)); higher = stronger / more preferred TF binding). Conditions: protein concentration: 200 nM; construct: GST-full length.
T1 sequence: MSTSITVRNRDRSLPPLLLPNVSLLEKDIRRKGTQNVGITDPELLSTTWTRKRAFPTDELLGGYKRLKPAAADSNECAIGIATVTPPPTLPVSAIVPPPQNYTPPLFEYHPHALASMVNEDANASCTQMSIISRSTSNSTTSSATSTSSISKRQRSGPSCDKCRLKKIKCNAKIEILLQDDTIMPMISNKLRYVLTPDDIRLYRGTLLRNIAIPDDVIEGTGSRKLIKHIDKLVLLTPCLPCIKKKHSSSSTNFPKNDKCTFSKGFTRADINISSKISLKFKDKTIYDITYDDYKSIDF
Procedure: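 Universal 'all 10-mer' protein binding microarrays (Agilent AMADID 015681) probed with GST-tagged S. cerevisiae TFs (full-length or DBD) made by in vitro transcription/translation (PURExpress), about 100-200 nM. Bound TF was detected with fluorescent anti-GST. Each ungapped 8-mer (which stands for itself and its reverse complement) is scored by the PBM enrichment score (E-score), a modified Wilcoxon-Mann-Whitney statistic from -0.5 to +0.5, computed with the Universal PBM Analysis Suite. Scale: above 0.35 generally sequence-specific binding.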

Row | Sequence | PBM E-score
1 | GTTATAAA | 0.303
2 | GCGCGTCA | -0.00075
3 | CTTAGCCC | -0.129
4 | CGTTCGTA | 0.15
5 | CAACCCCG | 0.355
6 | CCGGACTC | 0.476
7 | CCGCGAAC | 0.0271
8 | GAGTTAAA | 0.13
9 | GCCCAGCC | -0.184
10 | TGTTCGAA | 0.103
11 | TACTCGGA | 0.324
12 | CATCGGAA | 0.269
13 | AAATTACT | 0.234
14 | CGCCGATA | -0.197
15 | AAACTAAC | 0.27
16 | CATTCGGC | -0.0155
17 | ATCTCCAG | -0.0734
18 | CGTCCGGA | 0.27
19 | ATGTTGAA | 0.131
20 | GGAGTTAC | 0.367
21 | CAGTCGAG | -0.103
22 | AAAGTTCT | 0.149

Row | Sequence | PBM E-score
23 | ATGGAGTG | -0.0878
24 | CCTTTAGC | -0.0413
25 | ATGGCCGG | -0.0767
26 | CAGTCGGA | 0.204
27 | AGCGTAGC | -0.0963
28 | CACATCGA | -0.0466
29 | CTCTGAGA | -0.0987
30 | CTCCCTCC | -0.2
31 | ACTCCCCG | 0.196
32 | GTATAAGA | 0.103
33 | CGAGTCCG | 0.426
34 | GTTAAAGA | 0.0511
35 | AAAACGGA | 0.244
36 | ATAAGTCC | 0.317
37 | AGACTCTG | -0.137
38 | GATTATAA | 0.154
39 | AACCTTTG | 0.0541
40 | CCACCGGG | -0.0405
41 | GAGACGAA | -0.0447
42 | ATTAAATG | 0.243
43 | GGTCCCGA | 0.093
44 | ACTAGGCC | -0.243

Row | Sequence | PBM E-score
45 | CAACCCCC | -0.266
46 | CAATTATA | 0.164
47 | CTGCTTGA | -0.153
48 | CTAATTTA | 0.175
49 | ACCAACAG | -0.297
50 | AGGACCTC | -0.0609
51 | ACAGCAAA | 0.127
52 | CTAGGCTC | -0.149
53 | TGCGCAAA | 0.0678
54 | ATTAATAA | 0.265
55 | GGAAAATA | 0.226
56 | GATTCGGA | 0.385
57 | GCATTAAA | 0.0763
58 | AGAACTCG | -0.03
59 | TTAAATAA | 0.259
60 | AGGTCGGC | -0.131
61 | TCATACAA | 0.304
62 | AAAATGAT | 0.342
63 | CCGGACTA | 0.48
64 | TACGGAGA | 0.32
65 | ACCCCGGG | 0.347
66 | CCATCTCC | 0.256

Row | Sequence | PBM E-score
67 | CGCCCGGA | 0.361
68 | GAACTTTA | 0.145
69 | ATTTTAGG | 0.113
70 | CTCTGGTC | -0.00832
71 | GGGGGCAA | -0.211
72 | AATCGGGC | -0.0945
73 | GTATACAC | -0.0284
74 | CAGTATAG | 0.0135
75 | AATTGTCT | -0.0132
76 | AGAATACA | 0.117
77 | AGACGGAT | 0.0639
78 | GAATTCGA | 0.0801
79 | ACACTAGA | 0.0902
80 | ACTATATA | 0.308
81 | ACCCGGAG | 0.416
82 | GCTAAAGC | -0.0213
83 | AGGAGCTC | -0.18
84 | GACTCGGA | 0.33
85 | CATCGGTC | -0.106
86 | AATTCGGG | 0.17
